The record followed here is ChEMBL document CHEMBL1157539, “Thousands of chemical starting points for antimalarial lead identification” (Nature, 2010).

In the assay the test system is HepG2. Nature of the assay: GSK_TCMDC: Percent inhibition of human HepG2 cell line. Test compounds present at 10uM. In kind it is functional.
What is called Inhibition is the drop in the measured response relative to a control, in per cent. The low end stands for a weak effect, the high end for a strong effect. In turn, `O=C(Cc1cccc2ccccc12)N1CCc2cc3nccc(N4CCN5CCC[C@H]5C4)c3cc21` returned an Inhibition of 3%.

`CC(C)CNCc1ccc(-c2cccc(CN(CCN(C)C)C(=O)NCCc3ccccc3)c2)cc1.O=C(O)C(F)(F)F` returned an Inhibition of 33%.

The compound `N#CC(c1ccc(Br)cc1)c1ccc2c(C(F)(F)F)cc(C(F)(F)F)nc2n1` (stereo not given) yielded an Inhibition of 75%.

Turning to `COc1cc(F)c2ncc(C#N)c(CCN3CCC(NCc4ccc5c(c4)OCCO5)CC3)c2c1.Cl`, the Inhibition is 5%.

The compound `CS(=O)(=O)O.FC(F)(F)COc1ccc(CNCCCCCCNCc2ccc(OCC(F)(F)F)c3ccccc23)c2ccccc12` yielded an Inhibition of 99%.

Regarding `COc1cc2nc(NCCN3CCOCC3)n3nc(-c4ccccc4)nc3c2cc1OC`, the Inhibition is 15%.

In the case of `O=C(Nc1nccs1)c1cn(-c2ccccc2)nc1-c1ccc(Cl)s1`, the Inhibition came to 9%.

`COc1ccc2nccc([C@@H](O)CN3CCC(NCCOc4ccccc4C(F)(F)F)CC3)c2c1.O=C(O)C(=O)O` displayed an Inhibition of 2%.

As to `COc1ccc(Nc2nccc(-c3ccc(NC(=O)c4cc5cc(F)ccc5[nH]4)cc3)n2)cc1`, the Inhibition was determined as 21%.

For the compound `O=C(CN1CCN(S(=O)(=O)C=Cc2ccccc2)CC1)Nc1cc(C(F)(F)F)ccc1Cl`, the Inhibition is 23%.

In the case of `S=C(NCCCCCN1CCC(c2c[nH]c3ccccc23)CC1)Nc1cc(Cl)cc(Cl)c1`, the Inhibition was found to be 25%.

For the compound `c1nc(CCNc2nc(Nc3ccc4c(c3)OCO4)nc(NC3CCCC3)n2)c[nH]1`, the Inhibition is listed as 0%.

In the case of `COc1ccc2c(=O)ccn(CCN3CCC(NCc4ccc5c(n4)NC(=O)CS5)CC3)c2c1.Cl`, the Inhibition is given as 7%.

The compound `CCNc1c2ccc(Cl)cc2nc2ccc(OC)cc12.Cl` gave an Inhibition of 16%.

Turning to `Cc1c(C(=O)C2CC2CN2CCC(N3CCCC3)CC2)sc2ccccc12` (stereo not given), the Inhibition is 16%.

As for `CC(C)CN(c1nc(C(=O)NNC(=O)[C@H](CC2CC2)NC(=O)c2cc3cc(OCCN(C)C)ccc3o2)cs1)C1CC1`, the Inhibition came out at 0%.

In turn, `O=C(Nc1ccc2c(c1)CCN2C1CCN(Cc2csc3ccccc23)C1)c1ccco1` (stereo not given) showed an Inhibition of 0%.

The compound `Cc1cccc2nc(-c3ccc(-c4ccc(CNCC5CCCO5)cc4)s3)[nH]c12.O=C(O)C(F)(F)F` (stereo not given) gave an Inhibition of 11%.

As for `Cl.N#Cc1ccc2c(c1)CCN(CCC1CCC(NC(=O)c3cccc(-c4ccc(F)cc4)c3)CC1)CC2` (stereo not given), the Inhibition is reported as 32%.

With `Cl.Fc1cccc(COc2ccc(Nc3ncnc4ccc(-c5nnc(C(F)(F)F)o5)cc34)cc2Cl)c1`, the Inhibition is reported as 14%.

In turn, `Br.CC1CCC2(CC1)N=C(N)N=C(N)N2OCc1ccc(Br)c2ccccc12` (stereo not given) came in with an Inhibition of 46%.

Compound `Nc1nc(N)c2c(ccc3c2ccn3Cc2ccc(Cl)cc2)n1` yielded an Inhibition of 100%.

Consider `O=C(Nc1ccc(Cl)cc1)c1ccc(CN2CCCN(Cc3ccsc3)CC2)cc1.O=C(O)C(F)(F)F`, for which the Inhibition was determined as 48%.

Turning to `CCOC(=O)C1=C(C)NC(Cn2ccnc2)=C(C(=O)OCC)C1c1ccc(C(C)(C)C)cc1.Cl` (stereo not given), the Inhibition is 8%.

Regarding `O=C(O)C(F)(F)F.O=[N+]([O-])c1cnc(Nc2ccccc2O)nc1Nc1ccccc1O`, the Inhibition is on record as 24%.

Compound `Cc1cc(CNCCCCCNCc2cccc([N+](=O)[O-])c2)ccc1O` had an Inhibition of 14%.

Regarding `CCc1n[nH]c(C(=O)NC2CCN(CC3(c4ccc(OC)cc4)CCCCC3)CC2)c1C`, the Inhibition turned out to be 2%.

As to `c1ccc(-c2cc(NCc3cccc4ccccc34)c3[nH]ncc3n2)cc1`, the Inhibition came out at 7%.

`Cc1cc(CNCCCCCNCc2ccc(Cl)cc2)ccc1O`: the Inhibition came out at 12%.

In the case of `O=C(Nc1cccnc1)c1cn(-c2ccccc2)nc1-c1cccs1`, the Inhibition came to 3%.

Take `O=C(NC1CCCCC1)N(Cc1cccc(-c2ccc(CNCc3ccc4c(c3)OCO4)cc2)c1)C1CCN(Cc2ccccc2)CC1.O=C(O)C(F)(F)F`: the Inhibition is 13%.

In turn, `CC1(C)CCCN(Cc2c(O)ccc3c(O)c(-c4nc5ccccc5s4)c(=N)oc23)C1` registered an Inhibition of 20%.

`O=C1Nc2cccc3c2C1(CCCCN1CCC(c2c[nH]c4cc(C(F)(F)F)ccc24)CC1)CCC3` (stereo not given) had an Inhibition of 99%.

With `CN(CCc1ccccn1)c1cccc2c1nc(-c1cccnc1)n2CCNCc1ccccc1.O=C(O)C(F)(F)F`, the Inhibition worked out at 12%.

The compound `CNC(=O)NC1=NC(C)(C)N(OCc2ccc(Cl)c(Cl)c2)C(NC(=O)NC)=N1` had an Inhibition of 1%.

For the compound `CC[C@H](C)CNC(=O)c1ccnc(-c2ccc(CNCCCc3ccccc3)cc2)c1.O=C(O)C(F)(F)F`, the Inhibition came out at 17%.

The compound `CCC(ON1C(N)=NC(N)=NC1(C)C)c1ccccc1` (stereo not given) yielded an Inhibition of 61%.

Compound `COc1cc(Cc2cnc(N)nc2N)cc(OCCCCC2SC(=O)NC2=O)c1OC` (stereo not given) yielded an Inhibition of 0%.

Regarding `CCNc1cc(C(=O)N[C@@H](Cc2ccccc2)[C@H](O)CNC2CCC(C(C)(C)C)CC2)cc(N2CCCC2=O)c1` (stereo not given in full), the Inhibition is on record as 38%.

The compound `COc1ccc(CCNc2nc(NCCc3cnc[nH]3)nc(NCc3cccc4ccccc34)n2)cc1OC` showed an Inhibition of 2%.
